Legend:
Format in all cases: functional
Plasmodium falciparum [1] = assay: GSK_TCMDC: Inhibition of Plasmodium falciparum 3D7 in whole red blood cells, using parasite LDH activity as an index of growth. Test compounds present at 2uM
Plasmodium falciparum [2] = assay: GSK_TCMDC: Inhibition of Plasmodium falciparum Dd2 in whole red blood cells, using parasite LDH activity as an index of growth. Test compounds present at 2uM
HepG2 = assay: GSK_TCMDC: Percent inhibition of human HepG2 cell line. Test compounds present at 10uM.

| SMILES | Inhibition (Plasmodium falciparum [1]) | Inhibition (Plasmodium falciparum [2]) | Inhibition (HepG2) |
| --- | --- | --- | --- |
| Cc1nn(C2CCS(=O)(=O)C2)c(C)c1C1Nc2ccccc2C(=O)N1Cc1ccc2c(c1)OCO2 (centres undefined) | 98% | 93% | 7% |
| Cc1nc(N)nc(N)c1CCCOc1ccc(Br)cc1 | 97% | 5% | 30% |
| Cc1ccccc1C1CCN(C2CCC(NC(=O)C3=Cc4cc(Cl)ccc4OC3)CC2)CC1 (centres undefined) | 100% | 99% | 51% |
| CN1CCN(Cc2ccc(-c3cc4c(Nc5ccc(OCc6cccc(F)c6)c(Cl)c5)ncnc4s3)[nH]2)CC1 | 100% | 99% | 23% |
| Fc1cc(Cl)ccc1Nc1ccnc2cc(-c3ccc(CNCCN4CCOCC4)o3)ccc12 | 100% | 100% | 13% |
| Cc1cc(N[C@@H](Cc2ccccc2)C(=O)NCCOc2ccccc2)nc(NCCc2cccs2)n1.O=C(O)C(F)(F)F | 95% | 32% | 8% |
| O=C(O)C(F)(F)F.c1cc(-c2ccc(CN3CCCCC3)cc2)cc(-c2nc3ccccc3[nH]2)c1 | 100% | 79% | 39% |
| CCCCC(=O)NC(c1cccs1)c1cc(Cl)c2cccnc2c1O (centres undefined) | 93% | 90% | 50% |
| CNCCNCc1cccc(-c2ccc(-c3nc4cccc(C)c4[nH]3)s2)c1.O=C(O)C(F)(F)F | 92% | 8% | 10% |
| COc1ccc2nc(Nc3nc4cnccc4[nH]3)sc2c1 | 88% | 26% | 8% |
| O=C(/C=C/c1ccc(Cl)c(Cl)c1)NCCCCCN1CCCN(C(=O)Nc2cc(Cl)nc(Cl)c2)CC1 | 100% | 3% | 8% |
| Cc1ccc(Nc2ccnc(Nc3ccc4c(c3)CS(=O)(=O)C4)n2)cc1O.Cl | 100% | 76% | 82% |
| FC(F)(F)c1ccc2[nH]c(-c3ccc(-c4cccc(CNCC5CCCO5)c4)cc3)nc2c1.O=C(O)C(F)(F)F (centres undefined) | 100% | 100% | 36% |
| O=C(/C=C/c1ccc(F)c(Br)c1)NCCCCCN1CCC(c2c[nH]c3ccccc23)CC1 | 92% | 10% | 39% |
| Fc1ccc2[nH]c(-c3ccc(-c4ccc(CNCC5CCCO5)cc4)s3)nc2c1.O=C(O)C(F)(F)F (centres undefined) | 100% | 99% | 30% |
| Cl.NOCCCCOc1ccc(Cl)cc1 | 98% | 0% | 2% |
| Cc1ccc(NC(=O)c2ccc(Cl)cc2)cc1-c1ccc(C(=O)Nc2ccncc2)cc1 | 98% | 5% | 36% |
| CCCN(CCC)S(=O)(=O)c1ccc(C(=O)Nc2nc3ccc(-c4cc(=O)[nH]c(Nc5ccccc5Cl)n4)cc3[nH]2)cc1 | 100% | 98% | 1% |
| Nc1c(Cl)cc(C(O)CNCCCCCOCCCc2ccc(O)c3ncccc23)cc1Cl.O=C(O)/C=C/C(=O)O (centres undefined) | 90% | 12% | 65% |
| O=C(c1ccco1)N1CCN(c2nc(-c3ccc(Cl)cc3)nc3ccccc23)CC1 | 96% | 91% | 13% |
| O=C(NCCCCN1CCN(CC=Cc2ccccc2)CC1)c1ccc(NC(=O)c2cc(Cl)cc(Cl)c2)cc1 | 100% | 63% | 26% |
| COc1cccc(NC(=O)Nc2cc(-c3ccc4[nH]ncc4c3)cc3c2CNC3=O)c1 | 98% | 100% | 3% |
| O=C(/C=C/c1ccc(Cl)c(Cl)c1)NCCCCCN1CCC(NC(=O)Nc2ccccc2F)CC1 | 95% | 25% | 14% |
| Cc1ccc2c(OCCN3CCC(Cc4ccc5c(c4)NC(=O)CO5)CC3)cc(F)cc2n1.Cl | 89% | 21% | 24% |
| Br.N=C1N=C(N)NC2(CCCCC2)N1OCCCOc1cc(Cl)c(Cl)cc1Cl | 94% | 98% | 62% |
| O=C(O)C(F)(F)F.O=S(=O)(c1ccccc1)n1ccc2cc(Nc3ncnc4cc(C#C[C@H]5CCCN5)sc34)ccc21 | 85% | 56% | 50% |
| NC1CCN(Cc2cccc(-c3ccc(-c4nc5cc(F)ccc5[nH]4)cc3)c2)C1.O=C(O)C(F)(F)F (centres undefined) | 99% | 99% | 24% |
| COc1cccc2cc(C(=O)N[C@@H](CC(C)C)C(=O)N[C@H](C=NN3CC(=O)NC3=O)CC(C)C)oc12 | 86% | 64% | 3% |
